HIV RNase H inh-1 = inhibitors of HIV-1 reverse transcriptase RNase H. inhibition, % at 10 µM. RT-RNase H RNA/DNA duplex cleavage, fluorescence. P04585. actives 1.9% (n = 65,000). AID 565; in the data active = inhibition above about 50%
HIV RNase H inh-2 = confirmation of HIV-1 reverse transcriptase RNase H inhibitors. shares compounds with HIV RNase H inh-1. Recombinant RT RNase H, fluorescent RNA/DNA duplex cleavage. inhibition, % at 10 µM. actives 39% (n = 1,000). AID 651; in the data active = inhibition above about 48%; inconclusive = no clear call, values can overlap the other calls
Large screens that a line does not name were inactive (follow-up assays come after a bar, where shown). The full list was thinned out, with hits kept by preference.

CCCN1CCN(CCCNC(=O)Cn2nc(-c3ccccc3)ccc2=O)CC1	none
CCN(CC)CCCN(Cc1cc2cc3c(cc2[nH]c1=O)OCCO3)C(=O)Nc1ccc(F)cc1	none
O=C(CSc1nnc(COc2ccc(Cl)cc2)o1)N1CCN(c2ccccc2)CC1	none
Cc1[nH]c(C(=O)N2CCCCC2)c(C)c1C(=O)NC1CCCCC1	none
Cc1cc(C(=O)Nc2sc(C)c(C)c2C#N)c(C)o1	none
CCCSc1nc(C)c(-c2csc(C(C#N)=C3CCCC3)n2)cc1C#N	HIV RNase H inh-1 58.0 | HIV RNase H inh-2 inactive
CC1CC(C)CN(C(=O)CSc2nnc(-c3ccc(F)cc3)o2)C1 (stereo unspecified)	HIV RNase H inh-1 82.0 | HIV RNase H inh-2 inactive
COC(=O)C(C)Sc1nc2c(c(=O)n(C)c(=O)n2C)n1CCC(C)C (stereo unspecified)	none
CCCn1c(=O)c(C(=O)Nc2cnccn2)c(O)c2ccccc21	none
O=C1c2cccnc2C(=O)N1Cc1ccc(F)cc1	none
O=C(Cn1cc2c(n1)CCCCC2)NCc1ccccn1	none
O=c1[nH]c(=O)n(-c2ccc(F)cc2)c(O)c1C=Nc1ccccc1N1CCCC1	HIV RNase H inh-1 73.8 | HIV RNase H inh-2 61.5
COc1ccc(C)cc1NC(=O)CSc1nnc(COc2ccc(C)cc2)n1Cc1ccco1	none
Cc1ccc(-c2nnc(SCC(=O)Nc3ccc(S(=O)(=O)N4CCCCCC4)cc3)o2)cc1	HIV RNase H inh-1 65 | HIV RNase H inh-2 inconclusive
Cc1ccc(NCN2C(=O)C3C4C=CC(C4)C3C2=O)cc1 (stereo unspecified)	none
Cc1csc(NC(=O)CSc2nnc(Cn3c(=O)sc4ccccc43)n2-c2ccccc2)n1	none
Cc1ccc2oc(=O)c3cnn(CC(=O)NC4CCN(Cc5ccccc5)CC4)c3c2c1	none
O=C(Cn1cc2c(n1)CCCC2)NC1CCN(Cc2ccccc2)CC1	none
Cc1nn(-c2ccccc2)c2[nH]c(=O)c(CNc3ccc4c(c3)OCCO4)cc12	HIV RNase H inh-1 80.2 | HIV RNase H inh-2 inactive
C=CCn1c(SCC(=C)C)nc2c1c(=O)[nH]c(=O)n2C	none
COc1ccc(-c2nn(CC(=O)N(C)C)c(=O)c3ccccc23)cc1	none
CC(C)N(C(=O)CSc1nnc(CN2CCCCCC2=O)n1-c1ccccn1)C(C)C	none
COC(=O)CN(c1ccccc1F)S(=O)(=O)c1ccccc1	none
N#Cc1c(NCCO)nc(NCc2ccccc2)c2c1CCN(Cc1ccccc1)C2	none
Cc1nc2scc(-c3ccccc3)c2c(=O)n1N	none
CCc1cc2c(NCCC(=O)O)nc(C)nc2s1	none
C=CCSc1nc2c(c(=O)[nH]c(=O)n2C)n1CC	HIV RNase H inh-1 69 | HIV RNase H inh-2 75
C=CCn1c(SCC(=O)NC(=O)NCc2ccco2)nc2sc(C)c(C)c2c1=O	HIV RNase H inh-1 91.7 | HIV RNase H inh-2 63.5
CN1CCN(S(=O)(=O)c2ccc(Cc3ccc(S(=O)(=O)N4CCN(C)CC4)cc3)cc2)CC1	none
Cc1cc(NC(=O)C2CCN(S(=O)(=O)c3cnc[nH]3)CC2)ccc1Br	none
CC(C)n1c(SCC(N)=O)nc2c1c(=O)[nH]c(=O)n2C	HIV RNase H inh-1 61 | HIV RNase H inh-2 inactive
Cc1ccc(C)c(N2CCN(C(=O)c3ccc(Cn4c(=O)[nH]c5ccccc5c4=O)cc3)CC2)c1	none
O=C(c1ccccc1C(F)(F)F)N1CCN(S(=O)(=O)c2ccccc2)CC1	none
COc1ccc2c(c1OC)C(=O)N1c3ccccc3C(=O)N(c3ccccc3)C21 (stereo unspecified)	none
CCc1nnc(NC2=NCCC2)s1	none
CCc1ccccc1NC(=O)C(CC)Sc1nc2cc3c(cc2c(=O)n1Cc1ccco1)OCO3 (stereo unspecified)	HIV RNase H inh-1 78 | HIV RNase H inh-2 inactive
Cc1c(C(=O)NC2=NCCS2)oc2ccccc12	none
Cc1onc(-c2c(F)cccc2Cl)c1C(=O)NCc1ccccn1	none
CC(=O)N1CCN(c2ccc(N=Cc3c(O)n(-c4ccc(Cl)cc4)c(=O)[nH]c3=O)cc2)CC1	none
CC(C)CN(C(=O)COC(=O)c1cc2c(s1)CCC2)C1CCS(=O)(=O)C1 (stereo unspecified)	none
O=C(Cc1cccs1)Nc1nnc(CCc2ccccc2)s1	none
CCCCCSc1nc2c(c(=O)[nH]c(=O)n2C)n1C(C)C	none
COc1ccc(OCCOC(=O)c2cccc(-n3cnnn3)c2)cc1	none
COC(=O)CC1Oc2ccccc2N(Cc2ccccc2)C1=O (stereo unspecified)	none
O=c1[nH]c(=O)n(Cc2ccccc2)c(O)c1C=Nc1ccc(CN2CCOCC2)cc1	none
C/C=C/CSc1nc2c(c(=O)[nH]c(=O)n2C)n1C(C)C	none
c1ccc(NCc2nc(-c3ccccc3)no2)cc1	none
O=C(Nc1ccc2c(c1)oc1ccccc12)c1ccc2c(c1)OCO2	none
CCOC(=O)C1(c2nc(N)cs2)COC(=O)C1 (stereo unspecified)	none
O=C(Cn1nnc(-c2ccncc2)n1)NCCc1ccccc1	none
Cc1noc(C)c1CSc1nnc2scc(-c3ccccc3)n12	HIV RNase H inh-1 63.1 | HIV RNase H inh-2 inactive
Cc1cccc(C)c1NS(=O)(=O)c1ccc(F)cc1	none
CC(=O)c1cc(C#N)c(SCCC(C)C)nc1C	none
CCOC(=O)c1ccc(NC(=O)C2C3C=CC(C3)C2C(=O)O)cc1 (stereo unspecified)	none
C=C(C)Cn1c(SCCCO)nc2c1c(=O)[nH]c(=O)n2C	none
Cc1ccc(-n2nc3c(c2NC(=O)c2c(-c4ccccc4Cl)noc2C)CS(=O)(=O)C3)c(C)c1	none
CC(=O)c1ccc(N2CCN(C(=O)c3ccc(NC(=O)C4CCCO4)cc3)CC2)cc1 (stereo unspecified)	none
Cc1nn2c(-c3cccc(NC(=O)CN4CCOCC4)c3)nnc2c2ccccc12	none
CCCCNC(=O)c1ccc2c(c1)N(CC)C(=O)c1ccccc1S2(=O)=O	none
CCC(=O)Nc1ccc(S(=O)(=O)c2ccc(NC(=O)CC)cc2)cc1	none
Cc1nn2c(-c3cccc(NC(=O)CSc4nc5ccccc5o4)c3)nnc2c2ccccc12	HIV RNase H inh-1 88.5 | HIV RNase H inh-2 66.4
CCN(CC)S(=O)(=O)c1cccc2cc(C(=O)O)c(O)cc12	none
CS(=O)(=O)Nc1ccc(N2CCCCC2)c(Cl)c1	none
COc1ccc(C2C(C(C)=O)=C(C)N=c3s/c(=C/c4ccc5c(c4)OCO5)c(=O)n32)cc1 (stereo unspecified)	HIV RNase H inh-1 70 | HIV RNase H inh-2 54
CCOC(=O)C(Oc1ccc(=O)n(-c2ccccc2)n1)C(C)=O (stereo unspecified)	none
CCCCCn1c(=O)c(C(=O)NCc2ccncc2)c(O)c2ccccc21	HIV RNase H inh-1 82.7 | HIV RNase H inh-2 56.8
CC(C)C(=O)Nc1cccc(C(=O)Nc2nccs2)c1	none
COCC(C)n1c(C)cc(C(=O)COC(=O)c2c(NC(C)=O)sc(C)c2C)c1C (stereo unspecified)	none
COCc1nc2ccccc2n1CCOc1ccccc1OC	HIV RNase H inh-1 80 | HIV RNase H inh-2 inactive
CC(C)(C)c1[nH]nc2c1C(Cc1ccccc1)C(C#N)=C(N)O2 (stereo unspecified)	none
CCN(CC)S(=O)(=O)c1ccc(-c2nnc(SCC(=O)N3CCOCC3)o2)cc1	none
C=CCOc1ccc(CNc2nn[nH]n2)cc1	none
Cc1sc(NC(=O)c2oc3ccccc3c2C)c(C#N)c1C	HIV RNase H inh-1 56.9 | HIV RNase H inh-2 82.7
CCCCCSc1nc2c(c(=O)[nH]c(=O)n2C)n1CC	HIV RNase H inh-1 73 | HIV RNase H inh-2 inactive
COc1ccccc1N1CCN(S(=O)(=O)c2cnc[nH]2)CC1	none

Source: PubChem BioAssay (University of Pittsburgh Molecular Library Screening Center)
